Hits are enriched below; roughly 3.2% of the tested compounds scored in any of these assays.
Tb PYK inh: qHTS of Trypanosoma Brucei Inhibitors. pyruvate kinase (Trypanosoma brucei), Q57TT1. TbPYK enzyme, Kinase-Glo Plus ATP luminescence, 45 min. Potency, µM (series often up to 76.8 µM), for inactives: at the top dose activity, negative = inhibition, usual class: inhibitors. actives 0.12% (n = 410,000); further: nearly all actives have a fitted effect of over 50% in size
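TbPYK + substrate in 50 mM TEA pH 7.2, 100 mM KCl, 10 mM MgCl2, 0.05% BSA, 0.01% Tween-20; cpd pinned; ADP 130 uM final; 45 min RT; Kinase-Glo Plus 10 min; luminescence endpoint.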
AMA1 RON2 block: qHTS for Inhibitors of AMA1-RON; Towards Development of Antimalarial Drug Lead: Primary Screen. Potency, µM (doses to about 58.2 µM), without a hit: top-dose activity change, negative = inhibition, actives largely listed as inhibitors. AlphaScreen AMA1-biotinylated RON2 peptide binding. AID 720542, 2013. actives 0.2% (n = 360,000);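 further: 0% = vehicle wells and -100% = peptide control; nearly all actives have a fitted effect of over 45% in size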
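AMA1 (3D7) with his tag at 25 nM final met compounds first, then biotinylated RON2 peptide at 25 nM; detection used donor plus acceptor beads, 10 µg/mL apiece, read by AlphaScreen after 30 min at room temperature.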
RE007 growth inh: qHTS Assay for Inhibitors of the HIV-1 protein Vpr; actives 0.21% (n = 360,000); Potency, µM (highest dose often 92.2 µM), inactives show at the top dose activity change, negative = less growth, most hits filed as inhibitors; S. pombe RE007 Vpr strain, BacTiter-Glo ATP luminescence, 24 h; active means well fitted falling curve with a large enough effect; inconclusive means small, poorly fitted or top-dose-only effect; inactive means no such curve, though single readings can be large or run the other way; further: nearly all actives have a fitted effect of over 50% in size
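Fission yeast strain RE007, carrying one chromosomally integrated HIV-1 vpr copy, was seeded at OD 0.01 in PMG+AL medium with 23 nL pinned compound. After 24 h at 30 °C and 99% humidity, viability was read by BacTiter-Glo luminescence.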
LmPK inh: qHTS Assay for Inhibitors of Leishmania Mexicana Pyruvate Kinase (LmPK). Q27686. purified LmPK, Kinase-Glo ATP luminescence, 1 h. Potency, µM (highest dose often 57.5 µM), inactives show at the highest dose activity change, negative = inhibition, actives largely listed as inhibitors. actives 0.37% (n = 290,000). AID 1721, 2009
Target sequence (Q27686 whole entry, looked up): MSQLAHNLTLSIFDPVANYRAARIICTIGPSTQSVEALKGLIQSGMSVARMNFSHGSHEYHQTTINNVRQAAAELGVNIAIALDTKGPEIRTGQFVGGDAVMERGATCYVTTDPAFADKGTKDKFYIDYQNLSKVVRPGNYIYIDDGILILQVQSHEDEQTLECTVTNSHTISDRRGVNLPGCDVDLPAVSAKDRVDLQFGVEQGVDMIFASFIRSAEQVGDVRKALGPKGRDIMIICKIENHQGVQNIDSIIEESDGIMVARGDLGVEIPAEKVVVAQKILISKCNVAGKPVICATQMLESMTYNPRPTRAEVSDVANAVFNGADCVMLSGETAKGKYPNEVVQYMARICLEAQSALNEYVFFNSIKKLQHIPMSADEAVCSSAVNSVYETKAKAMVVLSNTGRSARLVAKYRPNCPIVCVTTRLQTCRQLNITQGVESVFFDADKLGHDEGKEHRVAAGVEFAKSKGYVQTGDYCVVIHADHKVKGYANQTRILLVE
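In 50 mM imidazole pH 7.2 with 7 mM MgCl2, LmPK (0.1 nM) turned over PEP (0.5 mM) and ADP (0.1 mM) for 1 h at room temperature. Luciferase read-out of ATP.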
Sm TGR inh: qHTS Assay for the Inhibitors of Schistosoma Mansoni Peroxiredoxins; actives 3% (n = 360,000); purified TGR, DTNB reduction, TNB absorbance 405 nm; Schistosoma mansoni thioredoxin glutathione reductase (TGR), Q962Y6; Potency, µM (highest dose often 114 µM), inactives show top-dose activity change, negative = inhibition, usual class: inhibitors; further: nearly all actives have a fitted effect of over 60% in size
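Kinetic colorimetric format: TGR-catalysed, NADPH-driven DTNB reduction monitored via TNB absorbance. Enzyme dispensed at 20 nM; compound exposure 15 min at room temperature before reaction start.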
The depositor's hits bear a star; ? = inconclusive; · = not tested or not shown; [ ] = dose if it differs, or a comment. Unless noted, the call rests on the fitted dose curve; in most records, active means well fitted curve in the direction sought with a large enough effect; inconclusive means small, poorly fitted or top-dose-only effect, or another doubt; inactive means no such curve, though single readings can be large; an effect the other way counts as inactive or inconclusive. Unless noted, on the % scale 0 is the no-effect control and ±100 the full control effect; potency means the concentration at half of the fitted maximal effect.

SMILES	Tb PYK inh	AMA1 RON2 block	RE007 growth inh	LmPK inh	Sm TGR inh
CCc1cc(-c2n[nH]c(=S)n2Cc2ccccc2)cs1	?	60.5%	-23.6%	10µM*	3.6%
COc1ccc(-c2ccc(CCC(=O)O)n2CC2CCCO2)cc1 (centres undefined)	0.7%	-4.8%	-10.3%	4.6%	35.5µM*
CC(=O)NC(=O)NC1OC(=O)C(Cl)=C1Cl (centres undefined)	-10.8%	16.1%	-5.7%	9.2%	3.55µM*
COc1ccc(Cn2c(C(=O)O)c(CNC3CCC(C)CC3)c3ccc(C)cc32)cc1 (centres undefined)	0.4%	·	·	·	0.5%
Cc1ccc2cc(/C=C/C(=O)c3ccco3)c(Cl)nc2c1	-0.1%	-14.5%	-11.0%	-6.4%	8.91µM*
O=P(C1=C(N2CCOCC2)/C(=C\c2ccccc2)CC1)(N1CCOCC1)N1CCOCC1	0.0%	23.0%	10.5%	-4.5%	44.7µM*
CCOc1cc(C2Nc3cccc4cccc(c34)N2)ccc1O	-19.4%	-10.4%	-7.1%	2.0%	11.2µM*
CCc1ccccc1NC(=O)N(C)CCc1c(C)nn(C)c1C	15.6%	·	·	·	3.5%
Cc1ccc(C(=O)Oc2cc(-c3ccc4c(c3)OCO4)cc(=O)c3c(C)oc(C)c23)cc1	-1.9%	·	·	·	?
CCN(CC)C(=O)Cn1c(=O)n(Cc2ccc(C(=O)NCCc3ccc(OC)c(OC)c3)cc2)c(=O)c2ccccc21	1.7%	·	·	·	-0.5%
Cc1cccc(C(=O)OCC(=O)N2CCCC2=O)c1O	-5.7%	10.4%	2µM*	·	-9.4%
CCc1ccc(N2C(=O)c3sc4nnc(-c5ccccc5)c(=O)n4c3C2=O)cc1	-20.3%	-1.4%	-18.4%	?	10µM*
Cc1ccc(/C=N/n2c(-c3ccccc3)csc2=S)cc1	-8.4%	·	·	·	·
COc1cc2c(cc1N)-c1ccc(N)cc1C2	-24.4%	3.98µM*	11.8%	·	·
Cc1cn2c(=O)c(S(=O)(=O)Nc3ccc(OC(F)(F)F)cc3)c(C)nc2s1	2.9%	·	·	·	-14.8%
Nc1c(C(=O)NCc2ccco2)c2nc3ccccc3nc2n1Cc1ccccc1	-1.2%	16.7%	-4.4%	5.5%	28.2µM*
O=C(O)CCc1ccc(-c2ccc(Br)cc2)n1CC(=O)O	0.3%	3.9%	-7.3%	4.7%	?
COc1ccc2[nH]c(=O)c(CNc3ccccc3OC)cc2c1	-4.3%	-22.0%	16.4%	2.6%	17.8µM*
O=C(O)c1ccccc1N/N=C/C1=C(N2CCOCC2)C(=C\c2ccccc2)/CC1	-17.9%	-12.6%	-24.4%	1.8%	15.8µM*
O=C(O)CNC(=O)CNC(=O)CNC(=O)CSC(=O)c1ccccc1	3.5%	·	·	·	·
O=C1COc2cc(S(=O)(=O)CCC(=O)N3CCN(c4cccc(Cl)c4)CC3)c(Cl)cc2N1	1.9%	·	·	·	-2.0%
CC(=O)Nc1nonc1-c1nnc(SCc2ccc(F)cc2)n1C	0.0%	·	·	·	-1.4%
Cc1cccc(N2C(=O)N(CC(=O)C(C)(C)C)c3ccccc3S2(=O)=O)c1C	2.1%	·	·	·	8.1%
CCC(=O)N1CCc2cc(Br)cc(S(=O)(=O)N3CCC(C(=O)Nc4ccccc4CC)CC3)c21	-3.3%	·	·	·	7.6%
C[C@H]1Cc2c(-c3ccccc3)nc3c(c2CO1)CN(C(=O)C1CCCCC1)CC3	·	·	·	-1.8%[11.5 µM]	·
SMILES	Tb PYK inh	AMA1 RON2 block	RE007 growth inh	LmPK inh	Sm TGR inh
COc1ccccc1N(C(=O)CCl)c1cn(C(C)=O)c2ccccc12	2.1%	4.2%	-0.3%	-0.7%	3.16µM*
CC/C=C(\C(=O)N[C@H]1C(=O)N2C(C(=O)OCOC(=O)C(C)(C)C)=C(COC(N)=O)CS[C@H]12)c1csc(N)n1	-8.3%	·	·	·	·
CC(C)(C)c1ccc(C2=CC(c3ccccc3F)n3ncnc3N2)cc1 (centres undefined)	-3.6%	55.3%	-7.6%	·	·
COc1ccccc1NC(=O)c1cc2cc3ccc(OC)c(Cl)c3nc2s1	9.4%	·	·	·	-8.2%
C=CCc1ccc(OCC(O)CN2CCC(Cc3ccccc3)CC2)c(OC)c1 (centres undefined)	-7.3%	-6.8%	11.1%	0.8%	50.1µM*
COc1ccc2c(=O)c3c(=O)n(Cc4ccco4)c(C(C)C)nc3oc2c1	3.6%	-8.6%	0.5%	5.5%	-19.5%
COc1cc(O)c(C(CCN2CCOCC2)c2ccc(N(C)C)cc2)c(OC)c1 (centres undefined)	-1.6%	20µM*	-17.8%	9.8%	?
O=C1NC(=O)N(c2ccccc2)C(=O)/C1=C/c1ccoc1	?	-11.2%	-20.2%	3.7%	-9.9%
CCCc1cc(-c2n[nH]c(=S)n2CC)cs1	8.91µM*	78.9%	7.3%	?	-6.3%
O=C(/C=C/c1ccc(Cl)cc1)N1CCC(c2nc3ccccc3o2)CC1	-3.3%	·	·	·	0.3%
CCOc1ccc(-c2cc(OC(=O)c3ccc(F)cc3)c3c(C)oc(C)c3c(=O)c2)cc1	-9.9%	·	·	·	?
O=C(O)c1ccccc1-c1c2cc(Br)c(=O)c(Br)c-2oc2c(Br)c(O)c(Br)cc12	-23.8%	·	·	·	·
CC(=O)[C@@H]1[C@@H](C(=O)c2ccc(F)cc2)[C@]2(C(=O)Nc3ccccc32)[C@H]2C=Cc3cc(F)ccc3N12	?	-16.5%	0.2%	0.1%	50.1µM*
O=C(c1ccc(Br)cc1)C(CN1CCOCC1)c1ccccc1 (centres undefined)	-1.8%	19.6%	?	7.8%	3.55µM*
Brc1ccc(-c2ncc3ccccn23)cc1	1.5%	8.6%	2.3%	-1.9%	28.2µM*
CN(C)c1ccc(-c2nc3cnccn3c2Nc2cccc(C(F)(F)F)c2)cc1	-5.1%	·	·	·	-10.5%
COc1cc(/C=C(\C#N)C(=O)Nc2ccccn2)ccc1O	-6.8%	-16.9%	-5.5%	5.0%	14.1µM*
C#Cc1ccc([C@@H]2C=C(C(=O)N3CCN(Cc4ccccc4)CC3)O[C@H](OCCCCO)C2)cc1	·	·	·	5.6%	12.6µM*
CC(=O)N1CCc2cc(Br)cc(S(=O)(=O)NCCc3ccc(Cl)cc3)c21	0.0%	·	·	·	1.6%
Cc1ccc(C)n1-c1ccc(C(=O)NCC2CCCO2)cc1 (centres undefined)	-11.5%	2.4%	1.1%	-0.1%	39.8µM*
COc1ccc(S(=O)(=O)NCCSc2nnnn2-c2ccccc2)cc1OC	5.6%	·	·	·	-6.1%
